Common to all, as to assay: cell viability relative to vehicle control; higher = less cytotoxic
Settings in all cases: 10 µM

The test system of experiment [1] is K562. A digest of the protocol: (§1)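 CRISPR-edited mutant clones and isogenic wild-type clones from four leukaemia lines were screened against Selleck bioactive, kinase and epigenetic probe libraries, with identity-inconsistent compounds excluded. Each compound was acoustically dispensed at a single 10 µM dose into 384-well plates holding 2000 cells in 50 µL medium per well. After 48 h the supernatant was removed and CellTiter-Glo luminescence was read. Viability was expressed as percent of the on-plate vehicle control and analysed in Genedata Screener.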

For experiment [2], the system named is MARIMO. An outline of the steps: as §1
The test system of experiment [3] is MOLM14. A digest of the protocol:
as §1

Experiment [4] concerns OCI-AML2. A digest of the protocol:
as §1

Each structure is given as a SMILES string. Several values for one entry are separate records, joined by “and”; a condition that tells them apart may be missing. Equal values may be shown once. Where a name gives a salt, the structure may show the parent alone.

As usually defined, the cell viability is a read-out of living cells in per cent, often relative to untreated cells. For the compound `Cc1ccc(/C=N/NC(=O)c2ccccc2Oc2ccccc2)o1`, the cell viability in experiment [1] (SRSF2 genotype: SRSF2 P95H/wt) was 96.8% and 102%; in experiment [1] (SRSF2 genotype: SRSF2 wt/wt), 96.3%; in experiment [2] (SRSF2 genotype: SRSF2 P95H/wt), 96.3%; in experiment [2] (SRSF2 genotype: SRSF2 wt/wt), 105%; in experiment [3] (SRSF2 genotype: SRSF2 P95H/wt) it was 102%; in experiment [3] (SRSF2 genotype: SRSF2 wt/wt), 98.7%. For the same compound, the cell viability in experiment [4] (SRSF2 genotype: P95H/wt) was found to be 112%; in experiment [4] (SRSF2 genotype: wt/wt), 109%.
With `CC(=O)OCC1=C(C(=O)O)N2C(=O)[C@@H](NC(=O)CSc3ccncc3)[C@H]2SC1` [cephapirin sodium], the cell viability in experiment [1] (SRSF2 genotype: SRSF2 P95H/wt) is 102% and 105%; in experiment [1] (SRSF2 genotype: SRSF2 wt/wt), 105%; in experiment [2] (SRSF2 genotype: SRSF2 P95H/wt) it was 106%; in experiment [2] (SRSF2 genotype: SRSF2 wt/wt) it was 107%; in experiment [3] (SRSF2 genotype: SRSF2 P95H/wt) it was 99.5%; in experiment [3] (SRSF2 genotype: SRSF2 wt/wt), 105%. The figures for the cell viability in experiment [4] (SRSF2 genotype: P95H/wt) and in experiment [4] (SRSF2 genotype: wt/wt) were 117% and 101%, respectively.
In the case of `COC(=O)c1ccccc1O` [Methyl salicylate], the cell viability in experiment [1] (SRSF2 genotype: SRSF2 P95H/wt) was 101% and 96.7%; in experiment [1] (SRSF2 genotype: SRSF2 wt/wt), 94.8%; in experiment [2] (SRSF2 genotype: SRSF2 P95H/wt) it was 99.2%; in experiment [2] (SRSF2 genotype: SRSF2 wt/wt) it was 104%; in experiment [3] (SRSF2 genotype: SRSF2 P95H/wt), 96.3%; in experiment [3] (SRSF2 genotype: SRSF2 wt/wt), 104%. The cell viability turned out to be 94.3% in experiment [4] (SRSF2 genotype: P95H/wt) and 102% in experiment [4] (SRSF2 genotype: wt/wt).
Consider `CN(C)C(=O)C(CCN1CCC(O)(c2ccc(Cl)cc2)CC1)(c1ccccc1)c1ccccc1` [Loperamide hydrochloride], for which the cell viability in experiment [1] (SRSF2 genotype: SRSF2 P95H/wt) is 45.5% and 54.9%; in experiment [1] (SRSF2 genotype: SRSF2 wt/wt), 49.4%; in experiment [2] (SRSF2 genotype: SRSF2 P95H/wt), 55.5%; in experiment [2] (SRSF2 genotype: SRSF2 wt/wt), 61.6%; in experiment [3] (SRSF2 genotype: SRSF2 P95H/wt), 58.5%; in experiment [3] (SRSF2 genotype: SRSF2 wt/wt) it was 59.7%. Moreover, the results for the cell viability in experiment [4] (SRSF2 genotype: P95H/wt) and in experiment [4] (SRSF2 genotype: wt/wt) were 44.2% and 54.9%, respectively.
As for `O=C(/C=C\n1cnc(-c2cc(C(F)(F)F)cc(C(F)(F)F)c2)n1)NNc1ccccn1` [Verdinexor (KPT-335)], the cell viability in experiment [1] (SRSF2 genotype: SRSF2 P95H/wt) was 11.8% and 21.6%; in experiment [1] (SRSF2 genotype: SRSF2 wt/wt) it was 14.7%; in experiment [2] (SRSF2 genotype: SRSF2 P95H/wt), 24.4%; in experiment [2] (SRSF2 genotype: SRSF2 wt/wt) it was 22.1%; in experiment [3] (SRSF2 genotype: SRSF2 P95H/wt), 2.16%; in experiment [3] (SRSF2 genotype: SRSF2 wt/wt) it was 1.01%. Besides, the cell viability in experiment [4] (SRSF2 genotype: P95H/wt) was 4.7%; in experiment [4] (SRSF2 genotype: wt/wt), 9.56%.
With `Cc1cc(=O)c2c(O)c3c(cc2o1)OC(C)(C)[C@@H](O[C@@H]1O[C@H](CO)[C@@H](O)[C@H](O)[C@H]1O)C3` [Sec-O-Glucosylhamaudol], the cell viability was 105% and 101% in experiment [1] (SRSF2 genotype: SRSF2 P95H/wt); 114% in experiment [1] (SRSF2 genotype: SRSF2 wt/wt); 106% in experiment [2] (SRSF2 genotype: SRSF2 P95H/wt); 98.7% in experiment [2] (SRSF2 genotype: SRSF2 wt/wt); 109% in experiment [3] (SRSF2 genotype: SRSF2 P95H/wt); 101% in experiment [3] (SRSF2 genotype: SRSF2 wt/wt). Further, the results for the cell viability in experiment [4] (SRSF2 genotype: P95H/wt) and in experiment [4] (SRSF2 genotype: wt/wt) were 94% and 91.3%, respectively.
As to `CC(C)OC(=O)CCC/C=C\C[C@@H]1[C@@H](CC[C@@H](O)CCc2ccccc2)[C@H](O)C[C@@H]1O` [Latanoprost], the cell viability is 93% and 96.4% in experiment [1] (SRSF2 genotype: SRSF2 P95H/wt); 90.1% in experiment [1] (SRSF2 genotype: SRSF2 wt/wt); 89.6% in experiment [2] (SRSF2 genotype: SRSF2 P95H/wt); 92.5% in experiment [2] (SRSF2 genotype: SRSF2 wt/wt); 88% in experiment [3] (SRSF2 genotype: SRSF2 P95H/wt); 103% in experiment [3] (SRSF2 genotype: SRSF2 wt/wt). The cell viability in experiment [4] (SRSF2 genotype: P95H/wt) was 97.8%; in experiment [4] (SRSF2 genotype: wt/wt) it was 98.3%.
With `CO[C@H]1C(=O)[C@]2(C)[C@@H](OC)C[C@H]3OC[C@@]3(OC(C)=O)[C@H]2[C@H](OC(=O)c2ccccc2)[C@]2(O)C[C@H](OC(=O)[C@H](O)[C@@H](NC(=O)OC(C)(C)C)c3ccccc3)C(C)=C1C2(C)C` [Cabazitaxel (Jevtana)], the cell viability in experiment [1] (SRSF2 genotype: SRSF2 P95H/wt) was 24.8% and 36.9%; in experiment [1] (SRSF2 genotype: SRSF2 wt/wt) it was 36.7%; in experiment [2] (SRSF2 genotype: SRSF2 P95H/wt), 7.53%; in experiment [2] (SRSF2 genotype: SRSF2 wt/wt) it was 5.43%; in experiment [3] (SRSF2 genotype: SRSF2 P95H/wt) it was 8.88%; in experiment [3] (SRSF2 genotype: SRSF2 wt/wt), 4.79%. Moreover, the cell viability in experiment [4] (SRSF2 genotype: P95H/wt) was 7.39%; in experiment [4] (SRSF2 genotype: wt/wt), 16%.
For the compound `Cc1cccc(Nc2nc(-c3ccncc3)cs2)c1`, the cell viability in experiment [1] (SRSF2 genotype: SRSF2 P95H/wt) was 78.1% and 89.2%; in experiment [1] (SRSF2 genotype: SRSF2 wt/wt), 70.8%; in experiment [2] (SRSF2 genotype: SRSF2 P95H/wt), 49.3%; in experiment [2] (SRSF2 genotype: SRSF2 wt/wt) it was 64.4%; in experiment [3] (SRSF2 genotype: SRSF2 P95H/wt), 74.2%; in experiment [3] (SRSF2 genotype: SRSF2 wt/wt) it was 84.9%. Further, the cell viability in experiment [4] (SRSF2 genotype: P95H/wt) is 64.3%; in experiment [4] (SRSF2 genotype: wt/wt), 66.9%.
For `CCOc1ccccc1N=Nc1c(C)[nH]n(-c2nc(-c3ccccc3)cs2)c1=O`, the cell viability was 95.7% and 103% in experiment [1] (SRSF2 genotype: SRSF2 P95H/wt); 91.9% in experiment [1] (SRSF2 genotype: SRSF2 wt/wt); 101% in experiment [2] (SRSF2 genotype: SRSF2 P95H/wt); 96.5% in experiment [2] (SRSF2 genotype: SRSF2 wt/wt); 97.8% in experiment [3] (SRSF2 genotype: SRSF2 P95H/wt); 95.9% in experiment [3] (SRSF2 genotype: SRSF2 wt/wt). In addition, the cell viability in experiment [4] (SRSF2 genotype: P95H/wt) came out at 108%; in experiment [4] (SRSF2 genotype: wt/wt), 97.2%.

Values taken from the supplement of paper PMC10981050.
